# Screening results as filed in PubChem BioAssay.
# eIF4E 4G PPI: eIF4E–eIF4G protein interaction inhibitors, primary screen, biochemical, uHTS, TR-FRET, eIF4GI fragment; TR-FRET eIF4E-eIF4GI(517-606) binding, 2 h; inhibition, % at 21.7 µM; 220,000 compounds, 0.37% hits; AID 782, 2007;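 active = inhibition above about 30%, limit read from the data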;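 note: 0% = full FRET control wells and 100% = background wells lacking eIF4GI fragment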
# eIF4H inh: human eIF4H binding inhibitors, primary screen, translation initiation inhibitor project, biochemical, uHTS, fluorescence polarization; Eukaryotic translation initiation factor 4H (Homo sapiens), Q15056; eIF4H fluorescence polarization binding assay; inhibition, % at 35 µM; 290,000 compounds, 0.94% hits;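 note: calls also rest on retests at 20 µM and on dose response follow-up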
# PABP polyA inh: PABP poly(A) RNA binding inhibitors, primary screen, biochemical, fluorescence polarization, uHTS. Polyadenylate-binding protein 1 (Homo sapiens), P11940. calls only at 35 µM. 290,000 compounds, 1% hits;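 note: calls also rest on retests at 20 µM and on dose response follow-up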
# EBV gp42 block: Epstein-Barr virus gp42 inhibitors, primary screen, biochemical, uHTS, fluorescence polarization | Glycoprotein 42 (Epstein-Barr virus (strain AG876)), Q1HVG2 | Fluorescence polarization binding assay, mP read-out | inhibition, % (tested at 21.74 µM) | 220,000 compounds, 0.42% hits; in the data active = inhibition above about 50%
# PABP1 MLLE inh: inhibitors of PABP1 MLLE–PAM2 peptide binding, primary screen, biochemical, fluorescence polarization, FITC-PAM2, GST-MLLE; AID 588489, 2011; inhibition, % at 20 µM; 360,000 compounds, 0.36% hits; Polyadenylate-binding protein 1 (Homo sapiens), P11940; in the data active = inhibition above about 35%, passing the limit was not always enough;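 note: plate controls were DMSO wells with GST-MLLE for no effect and wells lacking GST-MLLE protein for full effect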
# Starred values were filed as active, the others as inactive; i = inactive; ? = inconclusive; · = not tested or not shown; + = active, no number. The list is not random: actives were taken first. Their share in the collection is about 1.7%. Unless noted, the rule behind the calls is not given here.
SMILES,eIF4E 4G PPI,eIF4H inh,PABP polyA inh,EBV gp42 block,PABP1 MLLE inh
Cc1c(C(=O)O)cccc1-c1ccc(/C=N/Nc2ccc(Br)cc2)o1,15.8,66.1,i,-13.3,3.8
O=C(O)c1ccc(-n2cccc2/C=C2/SC(=O)N(CC(=O)N3CCCC3)C2=O)cc1,·,83.7*,+,·,6.1
C[n+]1cccc2ccc3c(c21)OC(N)=C(C#N)C3c1ccccc1 (configuration not stated),94.4*,12.1,i,-48.2,-106.8
CC(C#N)N1CCN(S(=O)(=O)c2ccc3c(c2)CCC3)CC1 (configuration not stated),·,·,·,·,24.9
N=c1sccn1CC(=O)NC(c1ccccc1)c1ccccc1,-0.7,1.1*,i,-8.0,2.2
CC(=O)Nc1cccc(OCC(=O)Nc2sccc2C(N)=O)c1,3.5,31.5,i,3.4,-15.0
CN1CCc2nc(NC(=O)COc3ccc4ccccc4c3)sc2C1,-11.5,-1.2,i,-17.4,-55.0
O=C(COC(=O)CCc1c[nH]c2ccccc12)Nc1ccccc1C(F)(F)F,·,·,·,·,7.4
CC(C)OCCCNC(=O)c1sc(=S)n(C)c1N,6.5,-10.0,i,-13.5,41.4*
Nc1ccc2c(=O)[nH][nH]c(=O)c2c1,·,·,·,·,-17.6
N#CC(OC(=O)c1ccccc1)c1ccccc1 (configuration not stated),·,·,·,·,-5.4
CC1(C(=O)NS(=O)(=O)C2CC2)CCCN(C(=O)Cc2ccc3ccccc3c2)C1 (configuration not stated),·,·,·,·,-1.7
CC1CN(C(=S)NC(=O)c2ccc([N+](=O)[O-])cc2)CC(C)O1 (configuration not stated),6.7,-3.5,i,-0.1,-25.1
CC(CNc1ccccc1O)C(=O)O (configuration not stated),20.4,99.6,i,-10.4,76.0*
COc1ccc(N2CCCC2=O)cc1S(=O)(=O)N1CCOCC1,·,·,·,·,-21.9
O=C(NC(Cc1ccccc1)C(=O)O)/C(=C\c1ccco1)NC(=O)c1ccc(Br)cc1 (configuration not stated),1.8,31.8,i,-8.7,7.2
CC(C)C(NC(=O)c1ccco1)C(=O)NC1CCCCCC1 (configuration not stated),·,-1.7,i,·,-3.8
C=CCn1c(-c2cc3cccc(OC)c3o2)n[nH]c1=S,7.7,?,+,-14.2,-10.5
C#Cc1ccc([C@H]2C=C(C(=O)OCC=C)O[C@@H](OCC)[C@@H]2CCCO)cc1,5.6,6.6,i,-12.1,-8.8
CCc1ccc(/C=C2\Oc3c(ccc(O)c3CN3CCN(CCO)CC3)C2=O)cc1,72.3*,?,?,-5.0,-12.0
CCCCNc1nc(=S)n(-c2ccccc2)c(C)c1C(C)=O,2.5,-5.3,i,3.7,25.5
CCOc1ccc(/C=C2\NC(=S)NC2=O)cc1,-3.1,3.4,i,-14.5,-109.9
COc1ccc(C2=NN(C(=O)CCCC(=O)O)C(c3cn(-c4ccccc4)nc3-c3ccccc3)C2)cc1 (configuration not stated),-4.6,73.6*,i,19.9,-7.3
Cc1c(C(=O)NCCSCc2c(F)cccc2Cl)cnn1-c1ccc(Cl)cc1,-3.7,-1.7,i,51.9*,-3.2
Cc1ccc(-c2c(C#N)c(N)nc3c2CCCCC3)o1,-0.7,63.1*,+,3.2,8.7
O=C(CCC(=O)N1CCOCC1)NCc1cccc(C(F)(F)F)c1,·,·,·,·,-8.9
O=C1C(Cl)=C(N2CCC(C(=O)O)CC2)C(=O)c2ccccc21,8.7,13.0,i,-2.0,55.2*
Cc1nn(C)c(C)c1CN(C)C(=O)C1c2ccccc2Oc2ccccc21,-1.3,?,i,81.4*,23.1
O=C(c1ccccc1)N1CC(COc2ccccc2)OC(c2cccnc2)O1 (configuration not stated),-1.5,63.3*,+,-15.1,-7.2
COc1cc2c(c(OCC(=O)NC(C)C)c1)C(=O)O[C@@H](C)CCCC(=O)CCCCC2,·,69.8,i,·,51.7*
